Several values for one entry are separate records, joined by “and”; a condition that tells them apart may be missing. Equal entries are not always repeated. About 79,000 compounds went through this panel and 15% of them were active in at least one assay; those are over-represented in the sample as a whole. Some structures have more than one record in an assay (separate samples or runs), and their calls can disagree. Activity calls are given as the source filed them. Cut-off read from the data, not from the text of the source: active = growth inhibition above about 70%; inactive = the rest.
Legend:
[1] = NCI Yeast Anticancer Drug Screen. Data for the rad50 strain (AID 155);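 note: 0% = growth of vehicle-only cultures of the same strain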; conditions: S. cerevisiae rad50 strain growth inhibition; at 50.0 µM; stronger effect = higher value
In short: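 Genetically altered yeast (DNA repair pathway); compound treatment; growth inhibition vs vehicle ctrl.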

[2] = NCI Yeast Anticancer Drug Screen. Data for the mec2-1 strain (AID 157); conditions: S. cerevisiae mec2-1 strain, at 50.0 µM, stronger effect = higher value
In short: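 Using mec2-1 yeast: add compound, measure growth, express inhibition versus vehicle-treated cultures.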

[3] = NCI Yeast Anticancer Drug Screen. Data for the sgs1 mgt1 strain (AID 161);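 note: 0% = growth of cultures given vehicle only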; conditions: S. cerevisiae sgs1 mgt1 strain, at 50.0 µM, stronger effect = higher value
In short: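 Yeast cells carrying a defined DNA-repair defect were exposed to test compounds. Growth inhibition was measured relative to vehicle-treated controls.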

[4] = NCI Yeast Anticancer Drug Screen. Data for the cln2 rad14 strain (AID 165);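 note: 0% = growth equal to vehicle treated cultures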; conditions: S. cerevisiae cln2 rad14 strain, at 50.0 µM, stronger effect = higher value
In short: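 Yeast strain cln2 rad14, bearing defects in cell cycle control and DNA repair, serves as the test system; values reflect growth inhibition compared with vehicle.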

[5] = NCI Yeast Anticancer Drug Screen. Data for the bub3 strain (AID 167); conditions: S. cerevisiae bub3 mutant strain, at 50.0 µM, stronger effect = higher value
In short: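 Yeast carrying a defined mutation is treated with each compound, and growth is compared with that of vehicle-exposed cells to give inhibition.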

[6] = NCI Yeast Anticancer Drug Screen. Data for the mlh1 rad18 strain (AID 175); conditions: S. cerevisiae mlh1 rad18 strain growth inhibition; at 50.0 µM; stronger effect = higher value
In short: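 Steps: expose repair-defective yeast to compound; measure growth; express inhibition against vehicle-treated controls.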

CC(=O)CC(C)=O.CC(=O)CC(C)=O.[Ni]
growth inhibition [1]: -39% (inactive)
growth inhibition [2]: -31.4% (inactive)
growth inhibition [3]: -1.1% (inactive)
growth inhibition [4]: 31.1% (inactive)
growth inhibition [5]: -6.35% (inactive)
growth inhibition [6]: -25.4% (inactive)

O=C1CCC(=O)N1[N+](=O)[O-]
growth inhibition [1]: -17.2% (inactive)
growth inhibition [2]: -10.2% (inactive)
growth inhibition [3]: -18.8% (inactive)
growth inhibition [4]: 2.95% (inactive)
growth inhibition [5]: -2.45% (inactive)
growth inhibition [6]: -16% (inactive)

CC1(C)CN=C(Nc2ccc(F)cc2)S1
growth inhibition [1]: 2.55% (inactive)
growth inhibition [2]: 0.6% (inactive)
growth inhibition [3]: -17.9% (inactive)
growth inhibition [4]: 19.3% (inactive)
growth inhibition [5]: -17.1% (inactive)
growth inhibition [6]: -21.8% (inactive)

CCC1(CC(C)(C)Cl)C(=O)NC(=O)NC1=O
growth inhibition [1]: -4.55% (inactive)
growth inhibition [2]: -7.7% (inactive)
growth inhibition [3]: -21.4% (inactive)
growth inhibition [4]: -30.7% (inactive)
growth inhibition [5]: 3.45% (inactive)
growth inhibition [6]: -20% (inactive)

COc1ccc2n[se]nc2c1
growth inhibition [1]: 46.4% (inactive)
growth inhibition [2]: 28.1% (inactive)
growth inhibition [3]: 26.9% (inactive)
growth inhibition [4]: 11.6% (inactive)
growth inhibition [5]: 51.6% (inactive)
growth inhibition [6]: 21% (inactive)

COC1/C=C/C=C(/C)Cc2cc(O)c(Cl)c(c2)N(C)C(=O)CC(OC(=O)C(C)C)C2(C)OC2C(C)C2CC1(O)NC(=O)O2 (centres undefined)
growth inhibition [1]: -9.05% (inactive)
growth inhibition [2]: -11.2% (inactive)
growth inhibition [3]: -15.8% (inactive)
growth inhibition [4]: -9.15% (inactive)
growth inhibition [5]: -6.2% (inactive)
growth inhibition [6]: -53% (inactive)

Nc1ccccc1C(=O)O
growth inhibition [1]: 15.3% (inactive)
growth inhibition [2]: 18.4% (inactive)
growth inhibition [3]: 0.7% (inactive)
growth inhibition [4]: 8.6% (inactive)
growth inhibition [5]: 18.4% (inactive)
growth inhibition [6]: 3.8% (inactive)

O=S(=O)(Cl)OO/C=C\OOS(=O)(=O)Cl
growth inhibition [1]: 18.2% (inactive)
growth inhibition [2]: 2.8% (inactive)
growth inhibition [3]: 12.7% (inactive)
growth inhibition [4]: -19.2% (inactive)
growth inhibition [5]: 11% (inactive)
growth inhibition [6]: -1.65% (inactive)

CCN1CC2(CO)CCC(OC)C34C5CC6C(OC)CC(O)(C5C6OC)C(O)(C(OC)C23)C14 (centres undefined)
growth inhibition [1]: 1.95% (inactive)
growth inhibition [2]: -16.6% (inactive)
growth inhibition [3]: 2.7% (inactive)
growth inhibition [4]: 9% (inactive)
growth inhibition [5]: -12.6% (inactive)
growth inhibition [6]: 6.75% (inactive)

CC(C)CC(N)C(=O)O (centres undefined)
growth inhibition [1]: -6% (inactive) and -19.2% (inactive)
growth inhibition [2]: -4.8% (inactive) and 9.15% (inactive)
growth inhibition [3]: -3.25% (inactive) and -31.2% (inactive)
growth inhibition [4]: -11.1% (inactive) and -34% (inactive)
growth inhibition [5]: 5.7% (inactive) and -8.45% (inactive)
growth inhibition [6]: 6.15% (inactive) and -40.9% (inactive)

CCOC(=O)C1=C(C)N2CCCOC2(C)C(C(=O)OC)C1c1cccc([N+](=O)[O-])c1 (centres undefined)
growth inhibition [1]: 38% (inactive)
growth inhibition [2]: 10.8% (inactive)
growth inhibition [3]: -6.5% (inactive)
growth inhibition [4]: 18.5% (inactive)
growth inhibition [5]: -34.6% (inactive)
growth inhibition [6]: 27.8% (inactive)

CC[C@@]1(O)C(=O)OCc2c1cc1n(c2=O)Cc2c-1nc1ccccc1c2C=Nc1ccccc1N[C@@H]1c2cc3c(cc2[C@@H](c2cc(OC)c(O)c(OC)c2)[C@H]2C(=O)OC[C@@H]21)OCO3
growth inhibition [1]: 78.8% (active) and 86.8% (active)
growth inhibition [2]: 71.7% (active) and 80.9% (active)
growth inhibition [3]: 76.5% (active) and 84.7% (active)
growth inhibition [4]: 63% (inactive) and 82% (active)
growth inhibition [5]: 69.9% (inactive) and 85.9% (active)
growth inhibition [6]: 39.6% (inactive) and 85.8% (active)

CCN1C[C@]2(C)CC[C@H](O)C34C1C(C[C@@H]32)[C@@]1(O)CC[C@H]2C[C@@H]4[C@@H]1[C@H]2O
growth inhibition [1]: 19.4% (inactive)
growth inhibition [2]: 1.15% (inactive)
growth inhibition [3]: -1.45% (inactive)
growth inhibition [4]: 23.8% (inactive)
growth inhibition [5]: 6.7% (inactive)
growth inhibition [6]: 31.2% (inactive)

COc1ccc(C[As+](c2ccccc2)(c2ccccc2)c2ccccc2)cc1
growth inhibition [1]: 97.8% (active)
growth inhibition [2]: 98.3% (active)
growth inhibition [3]: 97.4% (active)
growth inhibition [4]: 97% (active)
growth inhibition [5]: 93% (active)
growth inhibition [6]: 97.2% (active)

CC(=O)OC1=CCC2(C)C(CCC3C4CCC(OC(C)=O)C4(C)CCC32)C1=O (centres undefined)
growth inhibition [1]: 87.5% (active)
growth inhibition [2]: 79.4% (active)
growth inhibition [3]: 87.5% (active)
growth inhibition [4]: 72.3% (active)
growth inhibition [5]: 73.5% (active)
growth inhibition [6]: 85.3% (active)

CC(=O)c1ccc(-c2ccccc2)cc1
growth inhibition [1]: -5.3% (inactive)
growth inhibition [2]: 2.6% (inactive)
growth inhibition [3]: 8.45% (inactive)
growth inhibition [4]: 11.9% (inactive)
growth inhibition [5]: 3.6% (inactive)
growth inhibition [6]: 18.1% (inactive)

COC(=O)C(CC(=O)N[N+](=O)[O-])NC(=O)C(CSC(c1ccccc1)(c1ccccc1)c1ccccc1)NC(=O)OCc1ccccc1 (centres undefined)
growth inhibition [1]: -3.4% (inactive)
growth inhibition [2]: 11.7% (inactive)
growth inhibition [3]: -4.25% (inactive)
growth inhibition [4]: -15.1% (inactive)
growth inhibition [5]: -8.1% (inactive)
growth inhibition [6]: 29.3% (inactive)

COC(=O)C1C(OC(=O)C(Cl)(c2ccccc2)c2ccccc2)CC2CCC1N2C (centres undefined)
growth inhibition [1]: -5.25% (inactive)
growth inhibition [2]: -6.35% (inactive)
growth inhibition [3]: -19.6% (inactive)
growth inhibition [4]: 7.65% (inactive)
growth inhibition [5]: -21.1% (inactive)
growth inhibition [6]: -6.9% (inactive)

c1ccc(C2(N3CCC4(CC3)OCCO4)CCCCC2)cc1
growth inhibition [1]: 13% (inactive)
growth inhibition [2]: -2.9% (inactive)
growth inhibition [3]: 9.2% (inactive)
growth inhibition [4]: -17.6% (inactive)
growth inhibition [5]: 1.35% (inactive)
growth inhibition [6]: 6.35% (inactive)

CC[n+]1cccc2ccccc21
growth inhibition [1]: -0.45% (inactive) and 56.5% (inactive)
growth inhibition [2]: -6.7% (inactive) and 60.2% (inactive)
growth inhibition [3]: -6.7% (inactive) and 73.5% (active)
growth inhibition [4]: -11.2% (inactive) and 5.65% (inactive)
growth inhibition [5]: -4.9% (inactive) and 20.5% (inactive)
growth inhibition [6]: -25.2% (inactive) and 66.7% (inactive)

CC(=O)NC(ON1C(=O)COc2ccccc21)C(Cl)(Cl)Cl (centres undefined)
growth inhibition [1]: 27.6% (inactive)
growth inhibition [2]: -16.8% (inactive)
growth inhibition [3]: -13.2% (inactive)
growth inhibition [4]: 10.2% (inactive)
growth inhibition [5]: 26.6% (inactive)
growth inhibition [6]: 7.95% (inactive)

N#CC1(c2ccccc2)CCCC1
growth inhibition [1]: 5.7% (inactive)
growth inhibition [2]: 8.25% (inactive)
growth inhibition [3]: -4.7% (inactive)
growth inhibition [4]: 11.6% (inactive)
growth inhibition [5]: -4.05% (inactive)
growth inhibition [6]: 2.2% (inactive)

c1ccc([As]2[As](c3ccccc3)[As](c3ccccc3)[As]2c2ccccc2)cc1 (centres undefined)
growth inhibition [1]: 99.5% (active)
growth inhibition [2]: 99.8% (active)
growth inhibition [3]: 99.8% (active)
growth inhibition [4]: 98.1% (active)
growth inhibition [5]: 99.2% (active)
growth inhibition [6]: 99.5% (active)

CC(C)C(=O)OCC1CCCN2CCCCC12 (centres undefined)
growth inhibition [1]: 26.9% (inactive)
growth inhibition [2]: 26.4% (inactive)
growth inhibition [3]: 11.9% (inactive)
growth inhibition [4]: 19.2% (inactive)
growth inhibition [5]: 30.3% (inactive)
growth inhibition [6]: -35.2% (inactive)

CS(=O)(=O)OCCN(CCCl)c1cc(C(N)=O)c([N+](=O)[O-])cc1[N+](=O)[O-]
growth inhibition [1]: -6.8% (inactive)
growth inhibition [2]: -5.5% (inactive)
growth inhibition [3]: 5.45% (inactive)
growth inhibition [4]: -16.4% (inactive)
growth inhibition [5]: -11.4% (inactive)
growth inhibition [6]: -1.65% (inactive)

OCCN=Cc1ccccc1O.OCCN=Cc1ccccc1O.[Ni]
growth inhibition [1]: 32.2% (inactive)
growth inhibition [2]: 7.3% (inactive)
growth inhibition [3]: 17.9% (inactive)
growth inhibition [4]: -26.4% (inactive)
growth inhibition [5]: 12.8% (inactive)
growth inhibition [6]: 18.4% (inactive)

CC12C(=O)C(C)(C(c3ccccc3)=C1c1ccccc1)C1(C#N)NC21C#N (centres undefined)
growth inhibition [1]: 14.9% (inactive)
growth inhibition [2]: 2.65% (inactive)
growth inhibition [3]: 22.8% (inactive)
growth inhibition [4]: 18.2% (inactive)
growth inhibition [5]: 13.8% (inactive)
growth inhibition [6]: 40% (inactive)

COCC#CCN(C)C
growth inhibition [1]: -7.75% (inactive)
growth inhibition [2]: -8.3% (inactive)
growth inhibition [3]: -13.8% (inactive)
growth inhibition [4]: 2.85% (inactive)
growth inhibition [5]: 9.95% (inactive)
growth inhibition [6]: -9.4% (inactive)

COc1nc2ccccc2nc1N1CC1
growth inhibition [1]: -3.25% (inactive)
growth inhibition [2]: -31% (inactive)
growth inhibition [3]: -15% (inactive)
growth inhibition [4]: 6.9% (inactive)
growth inhibition [5]: -24.6% (inactive)
growth inhibition [6]: -1.65% (inactive)

CC(Cc1ccc(O)cc1)NCC(O)c1ccc(O)c(O)c1 (centres undefined)
growth inhibition [1]: 10.6% (inactive)
growth inhibition [2]: 15.3% (inactive)
growth inhibition [3]: 3.4% (inactive)
growth inhibition [4]: 0.55% (inactive)
growth inhibition [5]: -7.45% (inactive)
growth inhibition [6]: 22.9% (inactive)

CC(OC(N)=O)C(F)(F)C(F)F (centres undefined)
growth inhibition [1]: -26.6% (inactive)
growth inhibition [2]: -9.15% (inactive)
growth inhibition [3]: 1.35% (inactive)
growth inhibition [4]: -39.2% (inactive)
growth inhibition [5]: -12.8% (inactive)
growth inhibition [6]: -1.85% (inactive)

O=C(Nc1cccc(F)c1)c1c(O)[nH]c(=S)[nH]c1=O
growth inhibition [1]: 26.1% (inactive)
growth inhibition [2]: 14.3% (inactive)
growth inhibition [3]: 38.4% (inactive)
growth inhibition [4]: 10.9% (inactive)
growth inhibition [5]: 21.3% (inactive)
growth inhibition [6]: 40.2% (inactive)

CC(C)(C)c1cc(O)ccc1O
growth inhibition [1]: 22.5% (inactive)
growth inhibition [2]: -1.55% (inactive)
growth inhibition [3]: -29.1% (inactive)
growth inhibition [4]: -0.25% (inactive)
growth inhibition [5]: -25.7% (inactive)
growth inhibition [6]: 24.5% (inactive)

CC(C)(C)c1cc(C#N)cc(Br)c1OP(=O)(Oc1c(Br)cc(C#N)cc1C(C)(C)C)c1ccccc1
growth inhibition [1]: -9.6% (inactive)
growth inhibition [2]: -7.5% (inactive)
growth inhibition [3]: -28.8% (inactive)
growth inhibition [4]: -3% (inactive)
growth inhibition [5]: -24% (inactive)
growth inhibition [6]: -17.6% (inactive)
